Shown are actives, neighbours in structure and some others; about 22% of the full set was active somewhere.
LmPK inh: blocks Leishmania mexicana pyruvate kinase activity; Q27686; Potency, µM (titrated, usually from 57.5 µM), for inactives: at the highest dose activity change, negative = inhibition, usual class: inhibitors; hit rate 0.37% among 290,000; AID 1721; purified LmPK, Kinase-Glo ATP luminescence, 1 h; note: potency is the fitted concentration of half-maximal effect; % is set by controls: 0 for no effect and ±100 for the full control effect
Target sequence (Q27686 whole entry, looked up): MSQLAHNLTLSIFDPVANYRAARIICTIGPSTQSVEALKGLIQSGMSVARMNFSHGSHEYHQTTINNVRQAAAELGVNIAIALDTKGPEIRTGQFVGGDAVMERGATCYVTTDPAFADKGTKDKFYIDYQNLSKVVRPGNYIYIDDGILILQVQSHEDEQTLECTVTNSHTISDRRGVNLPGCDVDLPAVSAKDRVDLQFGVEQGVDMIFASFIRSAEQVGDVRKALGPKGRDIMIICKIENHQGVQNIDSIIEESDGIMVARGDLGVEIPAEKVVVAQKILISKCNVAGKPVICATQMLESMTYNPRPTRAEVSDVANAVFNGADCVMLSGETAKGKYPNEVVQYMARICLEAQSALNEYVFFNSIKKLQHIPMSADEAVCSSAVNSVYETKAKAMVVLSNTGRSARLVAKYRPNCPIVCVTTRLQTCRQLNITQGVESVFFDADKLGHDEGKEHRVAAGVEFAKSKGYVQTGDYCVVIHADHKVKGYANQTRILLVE
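Pyruvate kinase activity monitored as ATP production (luciferase luminescence). Conditions: 0.1 nM enzyme, 0.5 mM PEP, 0.1 mM ADP, 1 h, RT; normalized against uninhibited and no-enzyme wells.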
Cycloheximide cs: counter-screen for Shiga toxin inhibitors: cycloheximide protein synthesis inhibition. cell reporter, cycloheximide protein synthesis inhibition counterscreen. max response, %. hit rate 12% among 300,000. AID 2314; in the data active = max response mostly above about 13%, no sharp cut-off; inactive = mostly below about 14%; note: read at 38.3 µM for the half of the compounds with a filed dose; 0% is about no effect
Shiga toxin inh: Shiga toxin inhibition | Vero cells, Shiga toxin protein synthesis inhibition reporter | inhibition, % at 38.7 µM | hit rate 9.2% among 290,000 | AID 2315; in the data active = inhibition mostly above about 28%, no sharp cut-off; inactive = mostly below about 43%; note: 0% is about no effect
Pf growth 48h: inhibits P. falciparum growth in the first generation, 48 h; P. falciparum luciferase growth in erythrocytes, 48 h; Potency, µM (titrated, usually from 28.7 µM), without a hit: at the highest dose activity change, negative = inhibition, actives largely listed as inhibitors; hit rate 5.9% among 310,000; AID 504832; note: potency is the fitted concentration of half-maximal effect; % is set by controls: 0 for no effect and ±100 for the full control effect
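Luciferase-expressing parasites in RBCs, 2% Hct / 0.1% parasitemia final; RPMI 1640 + 0.5% Albumax; 37 C, 5% CO2, one generation; luminescence read-out, lower signal = inhibition.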
Pf growth 96h: inhibits malaria parasite growth, 96 h; Potency, µM (doses to about 28.7 µM), inactives show at the top dose activity change, negative = inhibition, most hits filed as inhibitors; hit rate 6.9% among 320,000; P. falciparum luciferase reporter growth, 96 h; note: potency is the fitted concentration of half-maximal effect; % is set by controls: 0 for no effect and ±100 for the full control effect
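Plates of compound plus infected erythrocytes (2% hematocrit, 0.05% parasitemia final) incubate 96 hours, 37 C, 5% CO2. Detection reagent added; reduced luminescence from the parasites' luciferase reporter flags inhibition.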
Numbers without * were called inactive; ! = not active in a repeat; [ ] = remark or other dose. Unless noted, calls come from the whole dose curve; as a rule, active = well fitted inhibition curve with a large enough effect; inconclusive = small, poorly fitted or top-dose-only effect, or another doubt; inactive = no such curve, though single readings can be large or run the other way.

How did COc1ccc(NC(=O)/C=C/c2ccc(F)cc2)cn1 do in these assays?
LmPK inh: 1%; Cycloheximide cs: 51*; Shiga toxin inh: 108*; Pf growth 48h: 26%; Pf growth 96h: -6%

Results for CCOC(=O)Cn1ncc2c3ccccc3n(CC(=O)OCC)c2c1=O ?
LmPK inh: 5%; Cycloheximide cs: 11; Shiga toxin inh: -9; Pf growth 96h: 0%

How did COc1cccc(C(=O)Nc2cc(C)nn2-c2ccccc2)c1OC do in these assays?
LmPK inh: 1%; Cycloheximide cs: -1; Shiga toxin inh: -8; Pf growth 48h: inconclusive; Pf growth 96h: inconclusive

What do the screens show for `CCOc1cc(/C=N/Nc2nncc(-c3ccccc3)n2)ccc1O`?
LmPK inh: 2%; Cycloheximide cs: 8; Shiga toxin inh: -6; Pf growth 48h: inconclusive; Pf growth 96h: 60%

Results for CCc1nc(N2CCN(C(=O)CCl)CC2)c2c3c(sc2n1)CC(C)CC3 (stereo not given) ?
LmPK inh: -1%; Cycloheximide cs: 11*; Shiga toxin inh: 36; Pf growth 48h: inconclusive; Pf growth 96h: -67%

Results for CCCCCCSc1ccc([C@@H]2[C@H]3C(=O)N(CC)C(=O)[C@H]3[C@]3(C(=O)OC)CCCN23)cc1 ?
Pf growth 48h: inconclusive; Pf growth 96h: 10µM*

What do the screens show for `CCOC(=O)c1ccc(NC(=O)Cn2c(-c3nonc3N)nc3ccccc32)cc1`?
LmPK inh: 0%; Cycloheximide cs: 12; Shiga toxin inh: -3; Pf growth 48h: -18%; Pf growth 96h: 64%

How did O=C(COc1ccc(S(=O)(=O)N2CCOCC2)cc1)NC1CCCCC1 do in these assays?
Pf growth 48h: inconclusive; Pf growth 96h: 12µM*

Results for CN(C)c1ccc(NC(=O)C2C3C=CC(C3)C2C(=O)O)cc1 (stereo not given) ?
LmPK inh: 3%; Cycloheximide cs: 20*; Shiga toxin inh: 66*; Pf growth 48h: 2.6µM*; Pf growth 96h: inconclusive

What do the screens show for `CCOC(=O)Cn1c(CN2CCN(C(c3ccccc3)c3ccccc3)CC2)nc2c1c(=O)n(C)c(=O)n2C`?
LmPK inh: 4%; Cycloheximide cs: -2; Shiga toxin inh: 12; Pf growth 48h: 4.1µM*; Pf growth 96h: 1.9µM*

How did CCN(CCn1cccn1)C(=O)c1cc(COc2cc(C)ccc2C)on1 do in these assays?
LmPK inh: -3%; Cycloheximide cs: 62*; Shiga toxin inh: 168*; Pf growth 48h: -6%; Pf growth 96h: inconclusive

What do the screens show for `COc1ccc(CCNc2c3ccccc3nc3ccccc23)cc1OC`?
LmPK inh: 0%; Cycloheximide cs: 9; Shiga toxin inh: 36; Pf growth 48h: 1.5µM*; Pf growth 96h: 1.9µM*

Results for Cn1cc(Cl)cc(C(=O)Nc2ccccc2)c1=O ?
LmPK inh: -8%; Cycloheximide cs: 34*; Shiga toxin inh: 59*; Pf growth 48h: 100%; Pf growth 96h: 119%

What do the screens show for `CCn1c(SCC(=O)Nc2ccccc2OC)nc2ccccc2c1=O`?
LmPK inh: 0%; Cycloheximide cs: 3; Shiga toxin inh: -19; Pf growth 48h: -25%

What do the screens show for `CCCCN(C(=O)C(C)Oc1ccc(Br)cc1)c1c(N)n(Cc2ccccc2)c(=O)[nH]c1=O` (stereo not given)?
LmPK inh: -2%; Cycloheximide cs: 1; Shiga toxin inh: -30; Pf growth 48h: inconclusive; Pf growth 96h: inconclusive

How did COc1ccc(CCC(=O)NNC(=S)Nc2cccc(C(C)=O)c2)cc1 do in these assays?
LmPK inh: 4%; Cycloheximide cs: -2; Shiga toxin inh: -7; Pf growth 48h: -7%[5.75 µM]; Pf growth 96h: 33%[5.75 µM]

Results for O=C(O)CCC(=O)Nc1nc(-c2ccccc2)cs1 ?
LmPK inh: -9%; Cycloheximide cs: -2; Shiga toxin inh: -10; Pf growth 48h: 21%

How did CCCC(C(=O)NC(C)(C)C)N(CC1CCCO1)C(=O)CNS(=O)(=O)c1ccc(F)cc1 (stereo not given) do in these assays?
LmPK inh: 0%; Cycloheximide cs: -6; Shiga toxin inh: -3; Pf growth 48h: -23%; Pf growth 96h: -18%

Results for Cc1cccc(COC(=O)C(Cc2ccccc2)NC(N)=O)c1 (stereo not given) ?
LmPK inh: -7%; Cycloheximide cs: -2; Shiga toxin inh: -9; Pf growth 48h: 9%; Pf growth 96h: 7%

What do the screens show for `Cn1c(NCc2cc(Br)ccc2O)nc2ccccc21`?
LmPK inh: 1%; Cycloheximide cs: 27*; Shiga toxin inh: 66*; Pf growth 48h: inconclusive; Pf growth 96h: 28%

Source: PubChem (National Center for Advancing Translational Sciences (NCATS))
